Measured values taken from PubChem BioAssay (EPA / NIEHS).
Where “and” joins values, the source holds several entries; their conditions need not be identical. Identical values can stand only once. Inconclusive results are not listed. A structure can be active in one record and inactive in another. Calls of active or inactive are those of the source. Rule for the calls, unless noted: active = hit-call score of the fitted dose curve at least 0.9, where 1 is the maximum; inactive = score below 0.9.

What was measured:
[1] = read-out: Thyroid Hormone Responsive (THRSP), THRSP (gene 7069); test: LTEA_HepaRG_THRSP: Life Technologies and Expression Analysis (LTEA) Assay for Thyroid Hormone Responsive (THRSP) using HepaRG (AID 2283536); details: mRNA level, 48 h; actives raise or lower the signal
Method in brief: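 qRT-PCR read-out (Fluidigm TaqMan), housekeeping-normalized (ACTB/GAPDH/POLR2A). HepaRG, 48 h chemical exposure, 8-pt half-log series from 100 uM in 0.5% DMSO, duplicates. Bidirectional curve fit vs 0.5% DMSO baseline.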

[2] = read-out: Cellular tumor antigen p53 (Homo sapiens) (UniProt P04637); test: LTEA_HepaRG_TP53: Life Technologies and Expression Analysis (LTEA) Assay for Tumor Protein P53 (TP53) using HepaRG (AID 2283537); details: mRNA level, 48 h; actives raise or lower the signal
Method in brief: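 TP53 transcript measured by qRT-PCR, normalized to three housekeeping genes, after 48 h treatment of human HepaRG cultures with chemicals from 100 uM downward in half-log steps (0.5% DMSO vehicle, serum-free induction medium). Up- or down-regulation fitted against DMSO.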

[3] = read-out: UDP glucuronosyltransferase (UGT1A1), UGT1A1 (gene 54658); test: LTEA_HepaRG_UGT1A1: Life Technologies and Expression Analysis (LTEA) Assay for UDP glucuronosyltransferase (UGT1A1) using HepaRG (AID 2283538); details: mRNA level, 48 h; actives raise or lower the signal
Method in brief: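 Cells are plated, cultured 48 h, switched to serum-free induction medium, then dosed 48 h at eight concentrations (max 100 uM, 0.5% DMSO). RNA is isolated and UGT1A1 expression measured by qRT-PCR; changes versus DMSO are fitted in both directions.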

[4] = read-out: UDP glucuronosyltransferase (UGT1A6), UGT1A6 (gene 54578); test: LTEA_HepaRG_UGT1A6: Life Technologies and Expression Analysis (LTEA) Assay for UDP glucuronosyltransferase (UGT1A6) using HepaRG (AID 2283539); details: mRNA level, 48 h; actives raise or lower the signal
Method in brief: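 Expression was quantified by TaqMan qRT-PCR on Fluidigm arrays with ACTB/GAPDH/POLR2A normalization and bidirectional fitting against 0.5% DMSO. HepaRG cells (~100,000/well) were treated in duplicate for 48 h at eight half-log concentrations up to 100 uM in serum-free induction medium.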

[5] = read-out: X-box binding protein 1 (XBP1), XBP1 (gene 7494); test: LTEA_HepaRG_XBP1: Life Technologies and Expression Analysis (LTEA) Assay for X-box binding protein 1 (XBP1) using HepaRG (AID 2283540); details: mRNA level, 48 h; actives raise or lower the signal
Method in brief: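 XBP1 transcript by qRT-PCR (housekeeping-normalized: ACTB, GAPDH, POLR2A) after 48 h chemical treatment of HepaRG cells, 8-point half-log series topping at 100 uM, vehicle 0.5% DMSO. Gain and loss of signal fitted relative to DMSO.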

[6] = LTEA_HepaRG_LDH_cytotoxicity: Cytotoxicity Assessment in the Life Technologies and Expression Analysis (LTEA) Assay (AID 2283563; active = hit-call score of the fitted dose curve at least 0.9, where 1 is the maximum;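 for AC50: LDH activity released into spent culture medium as a marker of cell death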)
Method in brief: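 LDH release into culture medium read after 48 h chemical treatment of HepaRG cells. Duplicate wells, eight-point half-log series topping at 100 uM, 0.5% DMSO vehicle and baseline.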

[7] = TOX21_p53_BLA_p2_viability: Viability Assessment in the Tox21 HCT-116 p53 Agonism Beta-lactamase Assay, Phase 2 (AID 2283591; active = hit-call score of the fitted dose curve at least 0.9, where 1 is the maximum;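 note: compound exposure lasted 16 h at 37 °C; actives lower the ATP signal meaning cytotoxicity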)
Method in brief: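 HCT116 p53-bla cells, 4000/well, dosed after 5 h plating (217-fold dilution of DMSO stocks) and incubated 16 h at 37C. Viability taken as cellular ATP by CellTiter-Glo luminescence after 30 min RT; signal loss marks cytotoxicity.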

[8] = molecular target: Cellular tumor antigen p53 (Homo sapiens) (UniProt P04637); test: TOX21_p53_BLA_p2_ratio: Tox21 HCT-116 p53 Agonism Beta-lactamase Assay, Ratio, Phase 2 (AID 2283592; active = hit-call score of the fitted dose curve at least 0.9, where 1 is the maximum)
Method in brief: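 Read-out is the blue/green (460/530 nm, 405 nm excitation) ratio after 2 h CCF4-AM loading, fitted as gain versus DMSO. Compounds, pinned at 217-fold dilution from DMSO stocks, stayed 16 h on HCT-116 beta-lactamase reporter cells seeded 5 h earlier.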

[9] = TOX21_p53_BLA_p3_viability: Viability Assessment in the Tox21 HCT-116 p53 Agonism Beta-lactamase Assay, Phase 3 (AID 2283593; active = hit-call score of the fitted dose curve at least 0.9, where 1 is the maximum;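 note: cells exposed to compound for 16 h before reading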)
Method in brief: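 HCT116 cells, 4000/well, dosed 5 h after plating by pin transfer (217-fold dilution from DMSO stock) and incubated 16 h at 37C, 5% CO2. Viability read as ATP luminescence with CellTiter-Glo after 30 min at room temperature.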

Measured: AC50

Sequence of Cellular tumor antigen p53 (Homo sapiens) (P04637 whole entry, looked up): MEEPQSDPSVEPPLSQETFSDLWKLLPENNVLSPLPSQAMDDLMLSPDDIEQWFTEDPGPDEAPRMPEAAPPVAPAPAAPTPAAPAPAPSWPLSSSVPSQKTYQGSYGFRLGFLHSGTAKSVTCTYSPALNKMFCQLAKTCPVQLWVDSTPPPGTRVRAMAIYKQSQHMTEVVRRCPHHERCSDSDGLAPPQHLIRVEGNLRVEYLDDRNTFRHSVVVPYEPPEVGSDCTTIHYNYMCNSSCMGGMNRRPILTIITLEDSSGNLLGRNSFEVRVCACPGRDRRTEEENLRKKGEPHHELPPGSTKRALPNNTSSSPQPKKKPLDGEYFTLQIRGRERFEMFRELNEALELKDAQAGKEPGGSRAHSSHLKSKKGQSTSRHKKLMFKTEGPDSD

CN1C(=O)CC[C@H]1c1cccnc1
inactive: all assays above

C[C@]12CC[C@@H]3c4ccc(O)cc4CC[C@H]3[C@@H]1CCC2=O
inactive: [1] | [4] | [5] | [6] | [8]
active: [3] 5.13 µM

CC[C@@H]1C[C@H](N(Cc2cc(C(F)(F)F)cc(C(F)(F)F)c2)C(C)=O)c2cc(C(F)(F)F)ccc2N1C(=O)OC(C)C
active: [3] 0.546 µM
not listed: [7] | [9]
inactive: all other assays above

CCO[Si](CCCNC(N)=O)(OCC)OCC
inactive: all assays above

CCCCCCCCOC(=O)c1cc(O)c(O)c(O)c1
active: [7] 27.6 µM | [8] 50 µM | [9] 67.9 µM
inactive: all other assays above

CCCCCc1ccc(N)cc1
inactive: all assays above

O=C1O[C@H]([C@@H](O)CO)C(O)=C1O
not listed: [5]
inactive: all other assays above

O=C=NCCCCCCN=C=O
not listed: [7]
inactive: all other assays above

CCOC(=O)O[C@H](C)OC(=O)c1ccc2c(c1)cc(C(=O)NC1CCN(C(C)C)CC1)n2Cc1cc(-c2ccc(Cl)s2)on1
active: [1] 16 µM | [6] 79.2 µM | [7] 16.1 µM | [8] 27.9 µM | [9] 55.8 µM
inactive: [2] | [3] | [4] | [5]

Cc1ncc(CO)c(CO)c1O
not listed: [6]
inactive: all other assays above

COc1ccc2cc(S(=O)(=O)N[C@H](CC(=O)N[C@H](Cc3ccc(CN4[C@H](C)CCC[C@@H]4C)cc3)C(=O)N(C)C(C)C)c3ccc4c(c3)OCO4)ccc2c1
active: [2] 24.1 µM | [3] 26 µM | [4] 23.2 µM | [6] 20.7 µM | [7] 74.2 µM | [8] 70.3 µM | [9] 84.8 µM
inactive: [1] | [5]

CCCCCCCCN(C)CCCCCCCC
not listed: [7]
inactive: all other assays above

COc1cccc([C@H](O)C2CCN(CCc3ccc(F)cc3)CC2)c1OC
not listed: [8]
inactive: all other assays above

C[C@]12CC[C@@H]3c4ccc(O)cc4CC[C@H]3[C@@H]1CC[C@H]2O
active: [3] 2.42 µM | [8] 15.9 µM
not listed: [6]
inactive: all other assays above

Cc1ccc(C(C)C)cc1
inactive: all assays above

c1ccc(C[n+]2cccc3ccccc32)cc1
active: [1] 50 µM | [2] 35.7 µM | [3] 26 µM | [6] 34.4 µM
inactive: all other assays above

Cc1cc(F)ccc1-c1cc(N2CC[C@@H](O)[C@H]2CO)ncc1N(C)C(=O)C(C)(C)c1cc(C(F)(F)F)cc(C(F)(F)F)c1
inactive: [4] | [5]
active: [1] 20.6 µM | [2] 19.9 µM | [3] 23 µM | [6] 30.9 µM | [7] 11 µM | [8] 21.8 µM | [9] 30.7 µM

CC1=CC(=O)/C(=C(/C)O)C(=O)O1
not listed: [7] | [8]
inactive: all other assays above

O=C(Nc1ccc(Cl)cc1)Nc1ccc(Cl)c(Cl)c1
inactive: [1] | [7] | [9]
active: [2] 12.4 µM | [3] 14.9 µM | [4] 13.5 µM | [5] 17.2 µM | [6] 24.9 µM | [8] 3.12 µM and 5.23 µM and 3.82 µM

Cc1c2ccccc2c(C)c2c1ccc1ccccc12
inactive: [5] | [6] | [7] | [9]
active: [1] 75.4 µM | [2] 54.1 µM | [3] 0.714 µM | [4] 35 µM | [8] 14.6 µM and 37.7 µM | [9] 61.5 µM

Cc1cccc2ccccc12
inactive: all assays above

CCN(Cc1cccnc1)C(=O)c1cccc(Cl)c1[C@]1(C)C(=O)N(Cc2ccc(OC)cc2OC)c2ccc(Cl)cc21
inactive: [7] | [9]
active: [1] 24 µM | [2] 11.6 µM | [3] 25.2 µM | [4] 16.7 µM | [5] 24.6 µM | [6] 25.5 µM | [8] 43.2 µM
